According to PubChem BioAssay (EPA / NIEHS):
Records with an inconclusive call do not appear. The source made the active and inactive calls. How the source made its calls: active means hit-call score of the fitted dose curve at least 0.9, where 1 is the maximum; inconclusive means response in the unintended direction; inactive means score below 0.9.

System: not listed separately
Assay: TOX21_p53_BLA_p2_viability: Viability Assessment in the Tox21 HCT-116 p53 Agonism Beta-lactamase Assay, Phase 2 (AID 2283591);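 further: compound exposure lasted 16 h at 37 °C; actives lower the ATP signal meaning cytotoxicity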
In short: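 Cytotoxicity readout: CellTiter-Glo ATP luminescence, 30 min at room temperature, after the beta-lactamase read. Cells were HCT116 exposed 16 h at 37C to compounds pin-transferred at 217-fold dilution from DMSO stocks.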

Compound	outcome
CC1CCc2nccnc21 (stereo not drawn)	inactive
C[N+](C)(C)CC[N+]1(C)Cc2c(Cl)c(Cl)c(Cl)c(Cl)c2C1	inactive
BrCCCCCBr	inactive
CC(C)Cc1nccs1	inactive
CCOC(=O)C1=C[C@@H](OC(CC)CC)[C@H](NC(C)=O)[C@@H](N)C1	inactive
O=C(O)C(=O)Cc1ccccc1	inactive
CN1CCCN=C1/C=C/c1cccs1	inactive
COc1ccc(C(=O)CCC(=O)O)c2ccccc12	inactive
Cc1ncc(CO)c(C=O)c1O	inactive
C[C@@]12CCC[C@H]1[C@@H]1CC[C@H]3C[C@@H](O)CC[C@]3(C)[C@H]1CC2	inactive
O=C(O)c1c(Cl)cccc1Cl	inactive
O=C(CCc1ccc(O)cc1)c1c(O)cc(O)cc1O	inactive
O=S(=O)(Oc1ccc(Cl)cc1)c1ccccc1	inactive
BrC/C=C/CBr	inactive
Nc1ncnc2c1ncn2[C@H]1CC[C@@H](CO)O1	inactive
COc1cc(N)c(Cl)cc1C(=O)NC1CCN(Cc2ccccc2)CC1	inactive
O=C(O)CN(CC(=O)O)CC1=CC2C(=CC1=O)Oc1cc(O)c(CN(CC(=O)O)CC(=O)O)cc1C21OC(=O)c2ccccc21 (stereo not drawn)	inactive
CCC(C)[O-].CCC(C)[O-].CCOC(=O)/C=C(/C)[O-].[Al+3]	inactive
CC(=O)Oc1cc2c(s1)CCN(C(C(=O)C1CC1)c1ccccc1F)C2 (stereo not drawn)	inactive
O=C1c2ccccc2-c2ccccc21	inactive

Compound	outcome
CCOC(=O)[C@H](CCc1ccccc1)N[C@@H](C)C(=O)N1C(=O)N(C)C[C@H]1C(=O)O	inactive
O=C(O)CNCC(=O)O	inactive
O=[N+]([O-])c1ccccc1CCO	inactive
CCC(C)SSC(C)CC (stereo not drawn)	inactive
CCCCN1C=CN(C)C1	inactive
Cc1nc2n(c(=O)c1CCN1CCC(c3noc4cc(F)ccc34)CC1)CCC[C@H]2O	inactive
ClC/C=C/CCl	inactive
Cc1cc(C(=O)O)ccc1[N+](=O)[O-]	inactive
C[N+]1(CCCCC[N+]2(C)CCCC2)CCCC1	inactive
COC(=O)C(c1ccccc1Cl)N1CCc2sccc2C1 (stereo not drawn)	inactive
Nc1nc(/C(=C/CC(=O)O)C(=O)N[C@@H]2C(=O)N3C(C(=O)O)=CCS[C@H]23)cs1	inactive
O.O=C([O-])CC([S-])C(=O)[O-].[Au+].[Na+].[Na+] (stereo not drawn)	inactive
Nc1cc(Cl)c(NC2=NCCN2)c(Cl)c1	inactive
CC(=O)c1ccc2c(c1)N(CCCN(C)C)c1ccccc1S2	inactive
C=CC(=O)OCCCl	inactive
CC(C)(C)C(=O)CC(=O)C(C)(C)C	inactive
C1COC1	inactive
O=C(Nc1ccc(O)cc1)c1ccccc1O	inactive
SCCCCCCCCS	inactive

System: not listed separately
Assay: TOX21_p53_BLA_p3_viability: Viability Assessment in the Tox21 HCT-116 p53 Agonism Beta-lactamase Assay, Phase 3 (AID 2283593);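 further: cells exposed to compound for 16 h before reading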
In short: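 Cellular ATP was quantified by CellTiter-Glo luminescence, read after 30 min at room temperature. Beforehand, HCT116 cells (4000/well) received compound 5 h post-seeding, 217-fold diluted from DMSO, then incubated 16 h at 37C.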

Compound	outcome
CC1CCc2nccnc21 (stereo not drawn)	inactive
CCOC(=O)C1=C[C@@H](OC(CC)CC)[C@H](NC(C)=O)[C@@H](N)C1	inactive
O=C(O)C(=O)Cc1ccccc1	inactive
COc1ccc(C(=O)CCC(=O)O)c2ccccc12	inactive
O=C(CCc1ccc(O)cc1)c1c(O)cc(O)cc1O	inactive
O=S(=O)(Oc1ccc(Cl)cc1)c1ccccc1	inactive
COc1cc(N)c(Cl)cc1C(=O)NC1CCN(Cc2ccccc2)CC1	inactive
O=C(O)CN(CC(=O)O)CC1=CC2C(=CC1=O)Oc1cc(O)c(CN(CC(=O)O)CC(=O)O)cc1C21OC(=O)c2ccccc21 (stereo not drawn)	inactive
CCC(C)[O-].CCC(C)[O-].CCOC(=O)/C=C(/C)[O-].[Al+3]	inactive
CC(=O)Oc1cc2c(s1)CCN(C(C(=O)C1CC1)c1ccccc1F)C2 (stereo not drawn)	inactive
C[N+]1(CCCCC[N+]2(C)CCCC2)CCCC1	inactive
COC(=O)C(c1ccccc1Cl)N1CCc2sccc2C1 (stereo not drawn)	inactive
Nc1cc(Cl)c(NC2=NCCN2)c(Cl)c1	inactive
C=CC(=O)OCCCl	inactive

Biological target: Cellular tumor antigen p53 (Homo sapiens) (UniProt P04637)
Sequence (P04637 whole entry, looked up): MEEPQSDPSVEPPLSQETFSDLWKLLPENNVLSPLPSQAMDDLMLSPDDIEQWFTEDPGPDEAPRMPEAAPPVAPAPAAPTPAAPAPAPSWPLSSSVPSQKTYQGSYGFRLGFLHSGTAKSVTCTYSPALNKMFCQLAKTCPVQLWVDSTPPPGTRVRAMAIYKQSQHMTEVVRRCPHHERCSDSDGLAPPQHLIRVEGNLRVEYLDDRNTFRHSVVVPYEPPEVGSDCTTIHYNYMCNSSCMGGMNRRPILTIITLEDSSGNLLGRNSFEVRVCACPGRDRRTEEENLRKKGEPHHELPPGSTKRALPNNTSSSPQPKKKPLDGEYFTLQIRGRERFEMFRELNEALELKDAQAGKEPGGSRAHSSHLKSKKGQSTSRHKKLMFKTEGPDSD
Assay: TOX21_p53_BLA_p3_ratio: Tox21 HCT-116 p53 Agonism Beta-lactamase Assay, Ratio, Phase 3 (AID 2283596)
In short: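 Cells were seeded at 4000/well, rested 5 h at 37C, then dosed with DMSO compound solutions (217-fold dilution) for 16 h. CCF4-AM substrate was loaded for 2 h at room temperature, and the 460/530 nm emission ratio was fitted for gain of signal versus DMSO.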

Compound	outcome
C[N+](C)(C)CC[N+]1(C)Cc2c(Cl)c(Cl)c(Cl)c(Cl)c2C1	inactive
BrCCCCCBr	inactive
CC(C)Cc1nccs1	inactive
CN1CCCN=C1/C=C/c1cccs1	inactive
Cc1ncc(CO)c(C=O)c1O	inactive
C[C@@]12CCC[C@H]1[C@@H]1CC[C@H]3C[C@@H](O)CC[C@]3(C)[C@H]1CC2	inactive
O=C(O)c1c(Cl)cccc1Cl	inactive
BrC/C=C/CBr	inactive
Nc1ncnc2c1ncn2[C@H]1CC[C@@H](CO)O1	inactive
O=C1c2ccccc2-c2ccccc21	inactive
CCOC(=O)[C@H](CCc1ccccc1)N[C@@H](C)C(=O)N1C(=O)N(C)C[C@H]1C(=O)O	inactive
O=C(O)CNCC(=O)O	inactive
O=[N+]([O-])c1ccccc1CCO	inactive
CCC(C)SSC(C)CC (stereo not drawn)	inactive
CCCCN1C=CN(C)C1	inactive
Cc1nc2n(c(=O)c1CCN1CCC(c3noc4cc(F)ccc34)CC1)CCC[C@H]2O	inactive
ClC/C=C/CCl	inactive
Cc1cc(C(=O)O)ccc1[N+](=O)[O-]	inactive
Nc1nc(/C(=C/CC(=O)O)C(=O)N[C@@H]2C(=O)N3C(C(=O)O)=CCS[C@H]23)cs1	inactive
O.O=C([O-])CC([S-])C(=O)[O-].[Au+].[Na+].[Na+] (stereo not drawn)	inactive
CC(=O)c1ccc2c(c1)N(CCCN(C)C)c1ccccc1S2	inactive
CC(C)(C)C(=O)CC(=O)C(C)(C)C	inactive
C1COC1	inactive
O=C(Nc1ccc(O)cc1)c1ccccc1O	inactive
SCCCCCCCCS	inactive
